TRPML1 ag: agonists of human TRPML1 channel; Q9GZU1; TRPML1-expressing cells, Ca2+ dye fluorescence, FDSS; activation, % (test concentration not listed); 0.12% of 410,000 active; AID 624414; in the data active = activation above about 50%; inconclusive = mostly about 30% to 49%; note: 0% is about no effect
Target sequence (Q9GZU1 whole entry, looked up): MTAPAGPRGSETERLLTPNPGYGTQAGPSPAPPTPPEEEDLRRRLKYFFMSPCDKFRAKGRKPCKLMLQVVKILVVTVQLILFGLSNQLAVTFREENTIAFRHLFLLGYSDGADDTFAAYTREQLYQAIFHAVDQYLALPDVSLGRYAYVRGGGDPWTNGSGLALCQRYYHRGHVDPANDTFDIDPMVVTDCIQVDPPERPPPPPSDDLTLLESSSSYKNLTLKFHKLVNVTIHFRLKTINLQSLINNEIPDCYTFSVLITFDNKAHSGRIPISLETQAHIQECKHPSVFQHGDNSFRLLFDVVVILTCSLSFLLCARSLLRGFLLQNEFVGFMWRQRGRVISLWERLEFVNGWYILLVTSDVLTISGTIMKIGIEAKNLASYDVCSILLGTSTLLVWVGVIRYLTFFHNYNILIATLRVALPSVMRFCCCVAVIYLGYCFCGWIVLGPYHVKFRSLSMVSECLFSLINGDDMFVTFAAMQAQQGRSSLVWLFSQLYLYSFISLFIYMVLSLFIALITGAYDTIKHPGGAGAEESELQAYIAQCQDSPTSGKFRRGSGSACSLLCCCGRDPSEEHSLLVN
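Calcium fluorescence on an FDSS kinetic reader gave the read-out. Tet-induced TRPML1-DL cells were plated overnight, dye-loaded (Ca8 with quencher, 45-90 min, room temperature, dark), then read 110 s after compound addition, and again 110 s after 4uM final 54-4 (EC80).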
Vif-APOBEC3F blk: blocks the Vif interaction with APOBEC3F; Potency, µM (doses to about 46.1 µM), for the others: at the highest dose activity, negative = active; 0.2% of 390,000 active; AID 602313; HeLa A3F-eYFP + Vif (tagged APOBEC3F with the HIV-1 protein that degrades it), YFP fluorescence increase; note: potency is the fitted concentration of half-maximal effect; % of control where 0% means no effect; nearly all actives have a fitted effect of over 65% in size
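Fluorescence increase (Ex 488/Em 500-530) after overnight compound treatment at 37 deg C flags inhibition of Vif-driven A3F-eYFP loss in stable HeLa A3F-eYFP/Vif cells seeded overnight beforehand.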
Vif-APOBEC3G blk: blocks the Vif interaction with human APOBEC3G; 0.076% of 410,000 active; Q9HC16; Potency, µM (top dose mostly 46.1 µM), for inactives: top-dose activity, negative = active, usual class: inhibitors; HeLa A3G-eYFP + Vif (tagged APOBEC3G with the HIV-1 protein that degrades it), YFP fluorescence, overnight; note: potency is the fitted concentration of half-maximal effect; % is set by controls: 0 for no effect and ±100 for the full control effect; nearly all actives have a fitted effect of over 60% in size
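HeLa cells stably expressing Vif and C-terminally eYFP-tagged A3G, seeded overnight at 37 deg C, then exposed to compound by pintool overnight at 37 deg C. Rise in yellow fluorescence (Ex 488/Em 500-530, Acumen) marks blocked Vif-driven A3G degradation.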
TRPML1 blocker: human mucolipin-1 channel inhibition | TRPML1-inducible cells, Ca2+ dye fluorescence, FDSS; active compounds read low; inhibition of EC80 agonist-evoked calcium signal | activity change, negative = inhibition, % (concentration not given with the values) | 0.02% of 390,000 active | AID 624415; in the data active = activity change below about -50%; inconclusive = between about -30% and that limit;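 note: stimulus is agonist 54-4 at its EC80 concentration; % is set by controls: 0 for no effect and ±100 for the full control effect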
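TRPML1-DL cells, Tet-induced overnight (~16 h, 37 °C) at 1,500 cells/well, were loaded with Ca8 no-wash dye plus quencher for 45-90 min at room temperature. Compounds were pinned during FDSS kinetic reading; agonist 54-4 at EC80 (4 uM final) then added.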
PINK1 modulator: changes PINK1 expression; PINK1 immunofluorescence, high-content cytometry, 24 h; Potency, µM (titrated, usually from 76.6 µM), for inactives: top-dose activation (PINK1 increase), hits mostly activators; 0.2% of 410,000 active; AID 624263; active = well fitted activation curve with a large enough effect; inconclusive = small, poorly fitted or top-dose-only effect; cell line not stated here; note: potency is the fitted concentration of half-maximal effect; % of control where 0% means no effect; nearly all actives have a fitted effect of over 65% in size
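A stable cell line was treated with compounds at 5 concentrations for 24 hours, with CCCP as control. PINK1 levels and mitochondrial localization were measured by immunofluorescence with mitochondrial, cell and nuclear markers after fixation, read by laser-scanning cytometry.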
* hit, by the source's call; u = inconclusive; x = no result shown; [ ] = remark or other dose. Most compounds without a hit are left out; they make up all but 0.52% or so of the library. Unless noted, calls come from the whole dose curve; as a rule, active = well fitted curve in the direction sought with a large enough effect; inconclusive = small, poorly fitted or top-dose-only effect, or another doubt; inactive = no such curve, though single readings can be large; an effect the other way counts as inactive or inconclusive.

SMILES | TRPML1 ag | Vif-APOBEC3F blk | Vif-APOBEC3G blk | TRPML1 blocker | PINK1 modulator
CC(=O)Oc1ccc(C(=O)Nc2cccc(C(=O)c3ccc(C)c(C)c3)c2)cc1 | 2 | 5% | -9% | 1 | 2%
NC(=O)N/N=C/c1sc(N2CCCCC2)nc1-c1cccs1 | 0 | 3% | u | 11 | 0%
Cc1sc(NC(=O)CN(C(=O)c2ccccc2F)C2CCCC2)c(C(N)=O)c1C | -1 | 11% | -2% | -9 | 3%
CCCOc1cc(N)ccc1C(=O)OCCN(CC)CC | 0 | 5% | 2% | 2 | 2%
CCCn1c(=O)n(-c2ccccc2)c(=O)c2sc3ccccc3c21 | -1 | -7% | -1% | -2 | 0%
CC(C)(C)C1CCC2(CC1)C(C#N)=C(SCC(=O)Nc1ccccc1)NC(=O)C2C#N (centres undefined) | 1 | -2% | 2% | -14 | 22µM*
COc1ccc(NC(=O)CSc2nc3c(oc4ccccc43)c(=O)n2Cc2ccco2)cc1Cl | 2 | 8.9µM* | u | 19 | 3%
O=C(Cc1ccc(Br)cc1)Nc1ncc([N+](=O)[O-])s1 | 0 | -12% | 0% | 3 | 25µM*
COc1ccc(-[n+]2c(C)cc(/C=C3\Sc4ccccc4N3C)cc2C)cc1 | 69* | -209% | u | 2 | 18%
CN1/C(=C/C=C(C#N)C#N)C(C)(C)c2ccccc21 | 0 | u | -30% | -3 | 13%
CCC(Oc1ccc(F)cc1)C(=O)Nc1nc(-c2ccc(F)cc2)ns1 (centres undefined) | 2 | u | 2% | -8 | 28µM*
COC(=O)/C=C1\SC(=Nc2ccc(Cl)c(Cl)c2)NC1=O | 1 | 2% | -1% | 26 | 4%
Cc1ccc(-n2c(C)cc(/C=C3\SC(=O)NC3=O)c2C)cc1 | 1 | 1% | 0% | -8 | 2%
CCOc1ccc(S(=O)(=O)Nc2nc3ccccc3nc2Nc2ccc(OC)cc2)cc1 | 0 | -18% | -11% | 21 | -5%
COc1ccc(OC)c(-c2cc(Cl)c3c(c2)CC(CNC(=O)/C=C/c2ccccn2)O3)c1 (centres undefined) | x | x | x | x | -1%
CN1C(=O)/C(=C/c2coc3ccc(O)cc3c2=O)SC1=S | 7 | -10% | 1% | -8 | u
CCOC(=O)c1cc(-c2ccccc2)n(CCC(=O)Nc2ccc(C(F)(F)F)cc2)c1C | 10 | -18% | 2% | -8 | 40µM*
Cc1cc(/C=C2\SC(=S)N(C)C2=O)c(C)n1-c1ccccc1O | 20 | 11µM* | u | -18 | u
O=S(=O)(c1ccc(NC(=S)NC23CC4CC(CC(C4)C2)C3)cc1)N1CCCCC1 | 0 | 6% | 4% | 2 | 18µM*
COc1cc(/C=C2\SC(=Nc3ccc(Cl)c(C(=O)O)c3)NC2=O)c(Br)c(Br)c1O | 67* | u | 16% | -4 | 0%
CCC(=O)/C=C1/Sc2ccccc2N1CC | 2 | 6% | -1% | -3 | 4%
CCC1(C)Cc2c(sc3nnn(CC(=O)Nc4ccc(C)cc4)c(=O)c23)CO1 (centres undefined) | 2 | -7% | 0% | 9 | 10µM*
CCCCCCCCCc1nc2sc3c(c2c(=O)n1NC(=O)c1ccccc1[N+](=O)[O-])CC(C)(C)OC3 | 0 | -4% | -4% | 72 | u
C(=N\NC1=Nc2cccc3cccc1c23)/c1ccccn1 | 3 | -8% | -1% | -1 | u
O=c1cc(C(F)(F)F)[nH]c2c(C(F)(F)F)cccc12 | 0 | -1% | -2% | -16 | u
SMILES | TRPML1 ag | Vif-APOBEC3F blk | Vif-APOBEC3G blk | TRPML1 blocker | PINK1 modulator
COc1cccc(Nc2nc3cc(C)ccc3nc2NS(=O)(=O)c2ccc(Cl)cc2)c1 | 0 | -4% | -10% | 1 | -1%
O=C(/C=C/c1ccc(N2CCC(c3ccccc3)=N2)cc1)c1ccccc1 | 87* | u | u | -3 | u
Cc1ccc(-c2cc(C(=O)N/N=C/c3ccc([N+](=O)[O-])o3)c3ccccc3n2)o1 | 1 | -8% | -19% | -25 | 0%
COc1ccc(Nc2nc3ccccc3nc2NS(=O)(=O)c2cccs2)cc1 | -1 | 5% | -1% | 3 | -1%
CC(C)OC(=O)c1cc(NC(=S)Nc2ccc([N+](=O)[O-])cc2)cc(C(=O)OC(C)C)c1 | -1 | -6% | 2% | 2 | 14µM*
O=C(CN1C(=O)S/C(=C\c2cc(Cl)c(O)c(Cl)c2)C1=O)Nc1ccccc1 | 18 | 13µM* | u | 19 | 1%
COc1cccc(CNC(=O)CCS(=O)(=O)c2ccccc2Cl)c1 | -1 | -4% | 2% | -13 | 3%
CCOC(=O)C1CCN(C(=O)CSc2ccccc2Cl)CC1 | 0 | 1% | 1% | 0 | 1%
CCOC(=O)c1sc(=S)n(C)c1NC(=O)c1ccccc1 | 0 | -3% | -2% | -3 | -4%
COc1ccc(NC(=O)c2sc3nc(-c4cccnc4)ccc3c2N)cc1 | 3 | u | -5% | 8 | 45µM*
COc1ccc(-c2cnc3c(NC=O)cc(-c4ccccc4)cn23)cc1OC | -1 | x | 1.8µM* | x | 2%
CCCSc1nsc(NC(=O)Nc2ccc(F)cc2F)n1 | 0 | u | 0% | -5 | 13µM*
COc1ccccc1Cc1c(-c2ccc(C#N)cc2)nc2c(Cl)cc(C(F)(F)F)cn12 | 4 | x | x | x | 10%
Nc1c(C(=O)C2CC2)sc2nc(-c3cccs3)cc(C(F)(F)F)c12 | 17 | 0.63µM* | -53% | 8 | u
O=c1oc2cc(O)ccc2cc1-c1nc2ccccc2o1 | 99* | x | u | x | 0%
NS(=O)(=O)c1cc(C(=O)N2CCc3ccccc32)c(Cl)cc1Cl | 0 | 1% | 2% | 18 | x
CSc1nsc(/C=C/Nc2ccc(C)c(C)c2)c1C#N | 0 | u | -31% | 11 | 3%
O=[N+]([O-])c1cc(S(=O)(=O)Nc2cccc(C(F)(F)F)c2)ccc1-n1nnc2ccccc21 | 0 | -9% | -13% | -7 | 22µM*
C=CC[n+]1ccc(/C=C2\C=Cc3cc(C)ccc3N2CC)c2ccccc21 | 0 | -2% | 11% | -30 | 3.2µM*
c1ccc(-c2cnn3c(-c4ccccc4)c(-c4ccccc4)nc3n2)cc1 | 79* | u | u | -25 | u
CCOc1ccc(S(=O)(=O)Nc2cccc(C(=O)NCC3CCCO3)c2)cc1 (centres undefined) | 0 | -3% | -3% | -6 | 6%
CSCCC(=O)Nc1nc(-c2ccccn2)cs1 | 0 | -31% | 2% | -1 | 2%
COc1cccc(C2C3CN(C)CC=C3C(C#N)=C(N)C2(C#N)C#N)c1OC (centres undefined) | 6 | -29% | -9% | 6 | 35µM*
CCOc1ccc(Cn2c3ccc(OC)cc3c3nc4ccccc4nc32)cc1 | 2 | 11µM* | u | -10 | 17%

Bioassay records from PubChem.
